Laboratory results reported in PubChem BioAssay (NCI).
This is part of a sample that, as a whole, favours compounds with a hit. Of some 83,000 tested, about 20% had one in any assay.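 Negative percent growth values reflect cell death: -40 means 40% of the cells present at the start died, and -100 means all died.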 The source made the active and inactive calls. How the source made its calls: active means growth percent below 10; inactive means the rest.

Assays:
Assay in all cases: NCI-60 one-dose screen, 48 h (100 = growth as untreated, 0 = no growth, -100 = all killed)
Settings in all cases: 10 µM
[1] = test system: K-562 leukemia
[2] = test system: MDA-MB-231 breast
[3] = test system: RXF 393 renal
[4] = test system: SF-268 CNS
[5] = test system: SF-295 CNS
[6] = test system: SF-539 CNS
[7] = test system: UACC-257 melanoma
[8] = test system: M14 melanoma
[9] = test system: HCT-15 colon
[10] = test system: HT29 colon
[11] = test system: SNB-75 CNS
[12] = test system: SNB-19 CNS
[13] = test system: U251 CNS
[14] = test system: PC-3 prostate
[15] = test system: SK-MEL-5 melanoma
[16] = test system: UACC-62 melanoma
[17] = test system: LOX IMVI melanoma
[18] = test system: SK-MEL-28 melanoma
[19] = test system: SK-MEL-2 melanoma
[20] = test system: MALME-3M melanoma

Measured: growth

O=C(CCCCC[P+](c1ccccc1)(c1ccccc1)c1ccccc1)NC(COC(=O)C(Cl)Cl)(COC(=O)C(Cl)Cl)COC(=O)C(Cl)Cl
inactive: [1] 98.2% | [2] 111% | [3] 101% | [4] 103% | [5] 99% | [6] 107% | [7] 97.5% | [8] 102% | [9] 99% | [10] 96.6% | [11] 103% | [12] 98.3% | [13] 97.1% | [14] 90.5% | [15] 92.4% | [16] 98% | [17] 102% | [18] 108% | [19] 100%

O=C(Nc1ccncc1)C(=O)c1cn(S(=O)(=O)c2cc(Cl)cc(Cl)c2)c2ccccc12
inactive: [1] 28.5% | [2] 63.6% | [3] 75% | [4] 94.3% | [5] 38.2% | [6] 61.7% | [7] 69.8% | [8] 71.5% | [9] 69.5% | [10] 42.4% | [11] 59.6% | [12] 82.4% | [13] 58.1% | [14] 63.9% | [15] 62.7% | [16] 57.4% | [17] 48% | [18] 78.4% | [19] 61.7%

Cc1ccc2oc3nc(C)c(C(=O)NCc4ccccc4)cc3c(=O)c2c1
active: [19] 8.63%
inactive: [1] 18.4% | [2] 88.8% | [3] 120% | [4] 95.3% | [5] 41.9% | [6] 99.3% | [7] 69.2% | [8] 29% | [9] 78.8% | [10] 95% | [11] 88% | [12] 83.2% | [13] 79% | [14] 93.5% | [15] 76.9% | [16] 25.6% | [17] 68.8% | [18] 78.1%

Cc1cs/c(=N\NC(=O)c2cc(-c3cc4ccccc4o3)nn2-c2ccccc2)n1-c1ccccc1
inactive: [1] 94.2% | [20] 99.5% | [2] 84% | [4] 92.5% | [5] 85% | [6] 106% | [8] 95.8% | [10] 93.6% | [11] 89.7% | [12] 92.8% | [13] 87.6% | [14] 114% | [15] 42.5% | [17] 82.7% | [18] 102% | [19] 91.6%

CC(=O)/C(=C/c1ccccc1)C(=O)CC(C)C
active: [17] -23%
inactive: [1] 41.5% | [2] 119% | [3] 103% | [4] 95.3% | [5] 102% | [6] 109% | [7] 89.6% | [8] 82.9% | [9] 76.1% | [10] 74.4% | [11] 91.4% | [12] 106% | [13] 63.6% | [14] 83.7% | [15] 88.1% | [16] 92.4% | [18] 95.6% | [19] 109%

COc1ccc2c(c1)sc1nc(-c3ccccc3)c(-c3ccc(O)c(OC)c3)n12
inactive: [1] 30.7% | [2] 90.7% | [3] 104% | [4] 88.7% | [5] 81.2% | [6] 86.9% | [7] 83.8% | [8] 38.1% | [9] 47.1% | [10] 21.5% | [11] 77.6% | [12] 80.4% | [13] 41.7% | [14] 82.3% | [15] 55.5% | [16] 66.2% | [17] 61.5% | [18] 73.6% | [19] 49.8%

c1ccc2c(c1)oc1c3c(ccc12)NCCC3
inactive: [1] 98.4% | [2] 90.2% | [3] 107% | [4] 96.1% | [5] 118% | [6] 93.4% | [7] 95.4% | [8] 109% | [9] 81.1% | [10] 95.1% | [11] 97.1% | [12] 108% | [13] 90.7% | [14] 91.5% | [15] 94.1% | [16] 84.2% | [17] 96.6% | [18] 107% | [19] 97.5%

O=C(Nc1ccc(Cl)c(Cl)c1)Nc1c(Oc2ccc(Cl)c(Cl)c2)ccc(Cl)c1S(=O)(=O)O
active: [1] 9.98% | [3] -14.3% | [5] -27.2% | [6] 4% | [10] 4.55% | [11] -11.6% | [15] 7.15% | [19] -1.82%
inactive: [2] 39.5% | [4] 52.1% | [7] 61.9% | [8] 19.3% | [9] 39.6% | [12] 48.3% | [13] 22.1% | [14] 19.6% | [16] 31.6% | [17] 33.8% | [18] 54.8%
